# Inconclusive results are not listed. Where a call stands in place of a potency, no number is given. Calls of active or inactive are those of the source. Calls come from the whole dose curve; as a rule, active = well fitted cell-killing curve with a large enough effect; inconclusive = small, poorly fitted or top-dose-only effect; inactive = flat fitted curve, though single readings scatter.
# Experiment: Cell Viability - LYMP2-026 (AID 989);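 note: cells exposed to compound for 24 h at 37 °C; nearly all actives have a fitted effect of over 50% in size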
# Settings: LYMP2-026 lymphoblastoid cell viability, qHTS; series mostly up to 92.2 µM
# From the text: NIH Chemical Genomics Center [NCGC]
# NIH Molecular Libraries Screening Centers Network [MLSCN]
# National Institutes of Environmental Health Sciences [NIEHS]
# National Toxicology Program [NTP]
# We have developed a 1536-well cell-based assay for quantitative high throughput screening (qHTS) against a number of cell lines to determine in vitro cytotoxicity of small molecules. This particular assay uses a human lymphoblastoid cell line (LYMP2-026) purchased from Coriell Institute for Medical Research.
# NCGC Assay Protocol Summary:
# The CellTiter-Glo luminescent cell viability assay (Promega) is a homogeneous method to measure the number of viable cells in culture. The end point readout of this assay is based on quantitation of intracellular ATP, an indicator of metabolic activity, using the luciferase reaction. Luciferase catalyzes the oxidation of beetle Luciferin to oxyluciferin and light in the presence of ATP. The luminescent signal is proportional to amount of ATP present.
# Using the CellTiter-Glo luminescent cell viability assay, the amount of cellular ATP was measured in the lymphoblastoid cell line with complete culture medium following compound treatment for 24 hours. The assay was performed in opaque white Kalypsys 1536-well plates. In the screen, tetraoctylammonium bromide was used as positive control. Library compounds were measured for their ability to cause acute toxicity in the cell line, as reflected by a decrease in intracellular ATP levels, in a concentration-dependent manner. […] AC50 values were determined from concentration-response data modeled with the standard Hill equation.
# qHTS protocol for CellTiter Glo lymphoblastoid cellular assay
# [Step] [Parameter] [Value] [Description]
# 1. Reagent; 5 uL; 2500 lymphoblastoid cells/well
# 2. Time; 5 hr; 37 C incubation
# 4. Controls; 23 nL; Tetraoctylammonium bromide 6.4pM to 92 uM
# 5. Time; 24 hr; 37 C incubation
# 6. Reagent; 5 uL; CellTiter Glo reagent
# 7. Time; 30 min; Room Temperature
# 8. Detection; Luminescence; Viewlux plate reader
# Keywords: cell viability, cytotoxicity, lymphoblastoid cell line, luminescence, NTPHTS, NTPHTS_NCGC, NIEHS, DSSTox, MLSMR, MLSCN, NIH Roadmap, qHTS, NCGC
# Potency is the fitted concentration of half-maximal effect.
row,SMILES,Potency
1,c1ccc2occc2c1,inactive
2,CC(C)C(C)(C)C(C)(C)C(C)(C)S,inactive
3,Cc1ccc(O)cc1,inactive
4,Brc1ccccc1-c1ccccc1,inactive
5,OCc1c[nH]c2ccccc12,inactive
6,Oc1ccccc1,inactive
7,Cc1cc(C(C)(C)C)c(O)c(C(C)(C)C)c1,inactive
8,Nc1cccc2c(N)cccc12,inactive
9,CCCC(=O)c1cc(O)c(O)cc1O,inactive
10,C1=CC2C3C=CC(C3)C2C1 (centres undefined),inactive
11,Nc1ccc(O)cc1,50.1 µM (active)
12,COc1cc(C=O)ccc1O,inactive
13,CC(C)(c1ccc(O)cc1)c1ccc(O)cc1,inactive
14,CCCCCCCCCCCCCCCC[n+]1ccccc1,15.8 µM (active)
15,CCCCC(CC)COC(=O)c1ccccc1C(=O)O (centres undefined),inactive
16,O=C(NO)c1ccccc1,inactive
17,O=C(c1ccccc1)c1ccccc1,inactive
18,Nc1c2ccccc2nc2ccccc12,15.8 µM (active)
19,O=C(Oc1ccccc1)c1ccccc1O,inactive
